Reference: PubChem BioAssay AID504333 (National Center for Advancing Translational Sciences (NCATS), 2011)
The whole screen tested about 360,000 compounds, of which about 16,000 (4.4%) were called active. Another 9% or so got no clear call; they are omitted. What follows is part of a selection rich in actives, with near analogues and random picks from the rest. A number with no mark means an inactive call. Calls follow the shape of the dose curve; as a rule, active = well fitted inhibition curve with a large enough effect; inconclusive = small, poorly fitted or top-dose-only effect; inactive = no such curve, though single readings can be large or run the other way.

biological target: Bromodomain adjacent to zinc finger domain protein 2B (Homo sapiens) (UniProt Q9UIF8); assay: qHTS Assay for Inhibitors of BAZ2B; details: AlphaScreen BAZ2B-H3K14Ac peptide displacement; series mostly up to 114 µM; activity change, negative = inhibition: at the top concentration; also: nearly all actives have a fitted effect of over 60% in size
How it was run: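 BAZ2B (50 nM) with biotin-H3(5-23)K14Ac peptide (50 nM) in PBS pH 7.4, 0.01% Tween-20, preformed 30 min, then compound 30 min at room temperature; top concentration 110uM. AlphaScreen streptavidin donor/nickel chelate acceptor beads (10 ug/mL final), 20 min dark, signal read.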
% is scaled to controls: 0 for no effect and ±100 for the full control effect; potency is read from the fitted curve at half-maximal effect.

Chain of Bromodomain adjacent to zinc finger domain protein 2B (Homo sapiens) (Q9UIF8 whole entry, looked up, the tested form may be a part): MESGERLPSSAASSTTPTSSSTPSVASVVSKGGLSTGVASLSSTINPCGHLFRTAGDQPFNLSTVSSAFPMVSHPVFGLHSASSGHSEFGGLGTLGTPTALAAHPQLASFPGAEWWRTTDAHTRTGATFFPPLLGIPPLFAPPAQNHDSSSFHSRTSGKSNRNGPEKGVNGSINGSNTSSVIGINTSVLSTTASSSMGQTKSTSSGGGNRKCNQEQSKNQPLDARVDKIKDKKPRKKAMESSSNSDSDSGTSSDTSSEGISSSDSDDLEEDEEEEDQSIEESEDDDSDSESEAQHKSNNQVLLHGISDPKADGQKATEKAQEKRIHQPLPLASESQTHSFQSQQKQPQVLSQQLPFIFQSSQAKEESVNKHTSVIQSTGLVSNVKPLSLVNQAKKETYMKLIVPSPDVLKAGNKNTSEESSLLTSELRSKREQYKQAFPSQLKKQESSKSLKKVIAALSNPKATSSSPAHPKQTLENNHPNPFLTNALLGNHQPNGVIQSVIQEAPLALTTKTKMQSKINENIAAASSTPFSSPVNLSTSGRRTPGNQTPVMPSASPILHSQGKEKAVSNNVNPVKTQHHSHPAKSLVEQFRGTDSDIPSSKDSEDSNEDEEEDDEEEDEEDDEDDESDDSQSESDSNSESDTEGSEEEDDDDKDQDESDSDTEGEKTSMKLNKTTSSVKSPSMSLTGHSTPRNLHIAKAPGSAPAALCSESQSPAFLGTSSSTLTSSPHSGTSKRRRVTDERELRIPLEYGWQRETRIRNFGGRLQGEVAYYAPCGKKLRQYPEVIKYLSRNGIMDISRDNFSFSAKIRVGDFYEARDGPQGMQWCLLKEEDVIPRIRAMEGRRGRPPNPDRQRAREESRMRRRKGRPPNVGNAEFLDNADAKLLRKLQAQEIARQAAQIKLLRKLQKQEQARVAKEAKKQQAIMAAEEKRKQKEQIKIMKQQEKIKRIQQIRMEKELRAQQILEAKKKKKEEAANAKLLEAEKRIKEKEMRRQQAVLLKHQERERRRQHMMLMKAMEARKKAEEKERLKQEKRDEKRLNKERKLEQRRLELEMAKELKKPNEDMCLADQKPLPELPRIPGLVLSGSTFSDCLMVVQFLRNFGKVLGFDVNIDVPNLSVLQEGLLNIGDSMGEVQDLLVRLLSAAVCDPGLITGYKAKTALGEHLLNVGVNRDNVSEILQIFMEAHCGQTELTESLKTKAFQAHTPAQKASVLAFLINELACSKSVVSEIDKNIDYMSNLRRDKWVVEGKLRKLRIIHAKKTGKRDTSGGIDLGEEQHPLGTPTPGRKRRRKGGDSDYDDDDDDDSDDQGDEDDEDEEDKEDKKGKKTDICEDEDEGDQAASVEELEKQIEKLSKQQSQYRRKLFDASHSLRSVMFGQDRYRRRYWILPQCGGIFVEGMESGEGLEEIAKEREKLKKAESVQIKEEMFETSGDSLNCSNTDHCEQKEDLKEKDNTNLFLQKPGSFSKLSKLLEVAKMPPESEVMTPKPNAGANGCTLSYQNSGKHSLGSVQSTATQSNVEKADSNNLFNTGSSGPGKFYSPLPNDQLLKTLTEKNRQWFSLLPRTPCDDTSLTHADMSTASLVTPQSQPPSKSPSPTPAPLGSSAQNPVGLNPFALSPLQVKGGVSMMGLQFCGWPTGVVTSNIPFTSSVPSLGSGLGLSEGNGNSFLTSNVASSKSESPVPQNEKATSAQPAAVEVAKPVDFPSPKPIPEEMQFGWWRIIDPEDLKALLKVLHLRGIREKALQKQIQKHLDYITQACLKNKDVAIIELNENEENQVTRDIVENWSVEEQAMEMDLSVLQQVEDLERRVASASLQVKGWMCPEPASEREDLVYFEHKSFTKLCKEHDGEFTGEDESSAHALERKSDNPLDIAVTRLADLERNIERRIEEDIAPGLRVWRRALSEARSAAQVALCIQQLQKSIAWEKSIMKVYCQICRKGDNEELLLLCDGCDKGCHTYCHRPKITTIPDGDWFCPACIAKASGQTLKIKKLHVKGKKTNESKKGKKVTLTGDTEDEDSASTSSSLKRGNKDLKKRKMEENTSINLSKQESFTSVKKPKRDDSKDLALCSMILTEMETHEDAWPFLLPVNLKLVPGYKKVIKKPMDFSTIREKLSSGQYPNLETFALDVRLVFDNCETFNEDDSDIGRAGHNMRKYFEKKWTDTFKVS

| Compound | Potency | activity change, negative = inhibition |
| --- | --- | --- |
| COc1ccc(-c2c(C#Cc3ccccc3)c3ccccc3n2C)cc1 |  | 84% |
| Cc1ccc(Cn2c(=O)n(-c3ccc(C)cc3)c(=O)c3c2c2cc(C)ccc2n3C)cc1 |  | 2.31% |
| Cc1cc(C)cc(N)c1 |  | 0.691% |
| NC(=O)NC(CC(=O)NNC(=O)c1ccccn1)c1ccc(Cl)cc1 (centres undefined) |  | 3.2% |
| COc1ccc(Cl)cc1NC(=O)C(C)Sc1nc2c(c(=O)[nH]1)CCCC2 (centres undefined) |  | -2.65% |
| O=C(CCn1ccc2cc(S(=O)(=O)N3CCCC3)ccc21)NCc1cccc(Cl)c1 |  | -13.3% |
| CC1CN(C(=O)N2CCC(C(=O)NCc3ccco3)CC2)c2cc(Cl)ccc2O1 (centres undefined) |  | -21.9% |
| O=C(CCCn1c(=O)c2cccn2c2cccnc21)NCc1ccc(F)cc1 |  | -29.1% |
| Cc1cc(C)cc(NC(=S)NCCc2c[nH]c3ccccc23)c1 | 28.2 µM (active) |  |
| Cc1cccc(C)c1-n1ncc(C(=O)NCCCN2CCCCC2)c1C1CCN(C(=O)OC(C)(C)C)CC1 |  | 3.65% [at 57.1 µM] |
| C=C1c2c(Cl)ccc(O)c2C(O)=C2C(=O)[C@]3(O)C(O)=C(C(N)=O)C(=O)[C@@H](N(C)C)[C@@H]3[C@@H](O)C12 (some centres undefined) | 2.82 µM (active) |  |
| C/C(=N/NC(=O)c1ccn(C)n1)c1ccncc1 | inactive |  |
| CCOc1ccc(CCNC(=O)c2c(C)oc3ncn(C)c(=O)c23)cc1 |  | 16.3% [at 57.1 µM] |
| CC(C)(C)OC(=O)NCCCCCNC(=O)c1nc[nH]c1C(=O)NCc1ccccc1 |  | -6.92% |
| COc1ccc2c(c1)C(C)=CC(C)(C)N2C(=O)Nc1ccccc1 | 50.1 µM (active) |  |
| COc1ccccc1OCC(=O)OCc1cc(-c2ccco2)on1 |  | 12.1% |
| CCCN(CCC)C(=O)Cn1c(=O)n(-c2ccc(Cl)cc2)c(=O)c2c3c(sc21)CCCCC3 |  | 2.25% |
| CCCCn1c(=O)c(CCC(=O)OCC(=O)Nc2ccc(C)c(Cl)c2)nc2ccccc21 |  | -7.31% |
| Cc1ccc2nc(COc3cccc(NC(=O)c4ccccc4Cl)c3)cc(=O)n2c1 |  | 6.72% |
| COc1cccc(OC)c1C(=O)NC(=S)NCc1ccco1 | 79.4 µM (active) |  |
| COc1ccc(CCNC(=O)NS(=O)(=O)c2ccc(C)cc2)cc1OC |  | -5.09% |
| COC(=O)CCCC1=CC2=CC(=O)C(C)(OC(=O)c3cccs3)C(=O)C2=CN1CC(C)C (centres undefined) |  | -15.3% |
| S=c1[nH]nc(-c2ccco2)n1/N=C/c1ccc(Br)s1 | 70.8 µM (active) |  |
| COC(=O)c1ccccc1NC(=O)c1cnn(-c2ccc(F)cc2)c1-n1cccc1 |  | -14.4% |
| CCc1ccccc1NS(=O)(=O)c1ccc2nc(-c3ccccc3)[nH]c2c1 |  | -12.9% |

| Compound | Potency | activity change, negative = inhibition |
| --- | --- | --- |
| Cc1c(Cl)cccc1NC(=O)CCS(=O)(=O)c1ccc2c(c1)oc(=O)n2C |  | 5.14% [at 57.1 µM] |
| Cc1cc(Nc2ccccc2)n(C(=O)c2ccc(N)cc2)n1 |  | -13.8% |
| c1ccc2sc(NN=C3CCCC3)nc2c1 |  | 1.97% |
| COc1cccc(/C=N\NC(=O)C2=NNC(=O)C2C)c1O (centres undefined) | 50.1 µM (active) |  |
| COc1ccccc1-c1cc(C(F)(F)F)nc(S(=O)(=O)CCCC(=O)Nc2cc(C)ccc2O)n1 |  | -3.61% |
| CSc1nc(=O)c2c(n1C)NC(=O)CC2c1ccccc1OC(C)C (centres undefined) |  | 0.682% |
| Cc1ccc(S(=O)(=O)N(CC(=O)Nc2ccc(Cl)cc2Cl)c2ccccc2C)cc1 |  | -13.1% |
| CCOC(=O)c1ccc(CSc2nnc3cc(C)c4ccccc4n23)cc1 |  | -15.6% |
| O=C(O)c1ccc(/C=N/NC(=O)c2ccc(Br)cc2)cc1 |  | 0.96% |
| COc1ccc(NC(=S)NCCN2CCC(C)CC2)cc1 |  | 4.01% |
| COc1cc(CN(C(=O)c2ccccc2Br)c2ccccn2)cc(OC)c1OC |  | -18.4% |
| Cc1nc(Nc2ccc3c(c2)OCCO3)c2nnn(Cc3ccccc3Cl)c2n1 |  | -6.54% |
| S=C(Nc1cccc(Cl)c1)Nc1ccc2c(c1)OCCO2 |  | -27% |
| CCOc1ccc(CNC(=O)Cn2cc3c(n2)-c2c(oc(C(=O)N4CCCC4)c2C)CC3)cc1 |  | -26.1% |
| Cc1ccccc1NC(=O)CN1C(=O)C(C)(C)c2ccccc21 |  | 5.06% |
| CCOC(=O)c1c(S(=O)(=O)N2CCCC(C(=O)NCc3ccc(F)cc3)C2)c(C)n(CC)c1C (centres undefined) |  | -11.7% |
| CCc1nc(-c2cc(S(=O)(=O)N3CCN(c4ccc(OC)cc4)CC3)ccc2OC)no1 |  | -33.9% |
| O=c1cc2nc(-c3ccccc3)nc(SCCOc3ccc(Cl)cc3)n2[nH]1 | 50.1 µM (active) |  |
| CCOc1ccccc1OCCCNCc1ccccc1 | 79.4 µM (active) |  |
| NC(=O)C1CCN(C(=O)c2cccc(NC(=O)c3nsc4ccccc34)c2)CC1 |  | 4.68% |
| CSC(=S)N/N=C/c1c[nH]c2ccccc12 | 35.5 µM (active) |  |
| COc1ccc(OCc2ccc(-c3nc4ccccc4c(=O)n3N)o2)cc1 |  | -21.5% |
| CCc1ccc(C2C(C(=O)Nc3ccccc3)=C(C)Nc3c(C(=O)Nc4ccc(C)cc4)cnn32)cc1 (centres undefined) |  | 8.98% [at 57.1 µM] |
| Cc1oc2ccc(O)c(CN3CCOCC3)c2c1C(=O)Nc1cccc(Cl)c1C |  | -1.42% |
